CHX counter: counter-screen for Shiga toxin inhibitors: cycloheximide protein synthesis inhibition; AID 2314; max response, %; cell reporter, cycloheximide protein synthesis inhibition counterscreen; 12% of 300,000 active; in the data active means max response mostly above about 13%, no sharp cut-off; inactive means mostly below about 14%; further: read at 38.3 µM for the half of the compounds with a filed dose; 0% is about no effect
Shiga toxin inh: blocks Shiga toxin action in Vero cells. inhibition, % at 38.7 µM. Vero cells, Shiga toxin protein synthesis inhibition reporter. 9.2% of 290,000 active; in the data active means inhibition mostly above about 28%, no sharp cut-off; inactive means mostly below about 43%; further: 0% is about no effect
Pf growth 96h: P. falciparum growth inhibition at 96 hours; AID 504834; P. falciparum luciferase reporter growth, 96 h; Potency, µM (series often up to 28.7 µM), inactives show at the highest dose activity change, negative = inhibition, hits mostly inhibitors; 6.9% of 320,000 active; further: potency means the concentration at half of the fitted maximal effect; on the % scale 0 is the no-effect control and ±100 the full control effect
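Luminescence readout: decreased luciferase signal marks inhibited growth of reporter-expressing P. falciparum in infected red cells (2% hematocrit, 0.05% parasitemia final), exposed to compound two generations (96 h, 37 C, 5% CO2).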
HCMV inh: inhibitors of human cytomegalovirus | 4.5% of 410,000 active | AID 1259415 | activity change, negative = inhibition, % at 57.5 µM | HFF cells, HCMV-luciferase reporter, 72 h; stronger effect = lower value; in the data active means activity change below about -60%; inconclusive means no clear call, values can overlap the other calls; inactive means above about -39%; further: on the % scale 0 is the no-effect control and ±100 the full control effect
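Cell-based, HFFs, 1000 cells/well, 16 h 37C; cpds in DMSO + HCMV-luc, MOI 1 PFU/cell; 72 h 37C; OneGlo luminescence after 5 min RT; norm. to buffer vs Salinomycin 10uM.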
Pf growth 48h: P. falciparum growth inhibition at 48 hours (one generation) | 5.9% of 310,000 active | P. falciparum luciferase growth in erythrocytes, 48 h | Potency, µM (titrated, usually from 28.7 µM), inactives show top-dose activity change, negative = inhibition, actives largely listed as inhibitors; further: potency means the concentration at half of the fitted maximal effect; on the % scale 0 is the no-effect control and ±100 the full control effect
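Luminescence readout; reporter = integrated firefly luciferase in P. falciparum. RBC culture at 2% hematocrit, 0.1% parasitemia final, 37 C/5% CO2; decreased signal taken as growth inhibition.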
Active calls of the source: *; i = inactive; ? = inconclusive; / = no result shown; [ ] = dose if it differs, or a comment. Shown are actives, neighbours in structure and some others; about 20% of the full set was active somewhere. Unless noted, the call rests on the fitted dose curve; in most records, active means well fitted inhibition curve with a large enough effect; inconclusive means small, poorly fitted or top-dose-only effect, or another doubt; inactive means no such curve, though single readings can be large or run the other way.

SMILES | CHX counter | Shiga toxin inh | Pf growth 96h | HCMV inh | Pf growth 48h
OCCn1c(CSc2nnc(-c3ccco3)n2-c2ccccc2)nc2ccc(Cl)cc21 | -1.2 | -8.5 | / | 0.8 | 11.7µM*
CCOc1cc(/C=N/O)ccc1OCc1ccc(F)cc1 | 10.4 | 65.2* | 3.7µM* | -30.4 | 26.3%
CCc1ccccc1OC[C@@H](O)CN[C@H]1CCCc2ccccc21 | / | / | 1.65µM* | ? | 1.85µM*
CCOc1cccc(Nc2cc3n(c(=O)n2)CCc2cc(OC)c(OC)cc2-3)c1 | 6.7 | -4.2 | 3.7µM* | 21.8 | ?
COc1cccc(CNc2nc3ccccc3n2C)c1O | 35.4* | / | 21.9% | 76.6 | 130.2%
O=C(Nc1ccccc1)c1cccc(N2C(=O)CCC2=O)c1 | -2.9 | -13.3 | / | 8.3 | -0.3%
COc1ccc(NC(=O)c2[nH]c(C)c(C(C)=O)c2C)cc1Cl | 59.9* | 55.6 | -21.3% | 336.4 | ?
COc1ccc(Nc2cc(C(=O)NCc3ccccn3)c3ccccc3n2)c(OC)c1 | 16.2 | 63.1 | 13.1µM* | / | 33.3%
COc1cc(/C=C2/C(=N)N3C=CSC3=NC2=O)ccc1OCCCOc1ccccc1C | 10.0 | 53.6* | -1.3% | 2.1 | -17.3%
COC(=O)/C(=C\C(=O)c1ccccc1)Nc1cccc(C(F)(F)F)c1 | 44.3* | 98.0* | 67.6% | 36.4 | 55.7%
Cc1ccccc1-c1nc(-c2ccc(NC(=O)c3cccs3)cc2)no1 | 46.0* | 82.4* | 23.4% | 14.2 | ?
Cc1cccc(C(=O)NC(=S)Nc2ccc3[nH]c(=O)[nH]c3c2)c1 | 16.5* | 17.8 | 29.4% | ? | 34.8%
CCC(CC)C(=O)N1CCc2cc(OC)c(OC)cc2C1COc1ccccc1OC (centres undefined) | / | / | / | -11.9 | /
CC1CCCCC1NC(=S)NC(=O)c1ccccc1Cl (centres undefined) | / | / | / | 8.8 | /
CCC(CC)C(=O)c1c[nH]c(C(=O)NCC2CCCO2)c1 (centres undefined) | 0.8 | -10.7 | 2.0% | 2.1 | 3.4%
COCCn1c(C)cc(C(=O)COC(=O)c2cccnc2SC)c1C | / | / | / | 53.1 | /
Cc1ccc2nc(-c3ccc(S(=O)(=O)N4CCCCC4)cc3)cn2c1 | 25.0* | 66.2* | 55.7% | ? | 38.5%
O=C(c1ccccc1)[C@@H]1[C@@H](C(=O)c2ccc(F)cc2)[C@@]2(C(=O)Nc3ccccc32)[C@H]2c3ccccc3C=CN12 | 7.2 | 9.6 | ? | -28.6 | 14.7µM*
COc1cc(NC(=O)CN2C(=O)C(c3ccc(C)cc3)=NC23CCCCCC3)cc(OC)c1 | / | / | / | -27.6 | /
COc1ccc(-c2nc(-c3ccccc3)ncc2S(C)(=O)=O)cc1 | -1.9 | -1.4 | 31.8% | -15.7 | 0.1%
CC1C(=O)N2CCCc3cc(S(=O)(=O)N(C)c4ccccc4)cc1c32 (centres undefined) | -3.3 | -5.6 | -2.3% | 2.3 | ?
CCN(c1ccc(NC(=O)COC(=O)c2cccs2)cc1)C(C)C | 37.8* | 19.9 | -0.9% | 0.4 | /
CCCCCNc1nc2sc3c(c2c(=O)n1-c1cccc(Cl)c1)CCN(C)C3 | -2.0 | -5.4 | 0.165µM* | ? | 1.47µM*
CCC(=O)Nc1cc2c(cc1Cl)-c1ccccc1C2 | / | / | / | 59.9 | /
CCn1c(SCc2nc3ccccc3s2)nnc1-c1ccccc1 | 28.1* | 61.2* | 21.9% | 28.1 | /
SMILES | CHX counter | Shiga toxin inh | Pf growth 96h | HCMV inh | Pf growth 48h
Cn1c(NCc2cccnc2)nc2cc(-c3cccc(C(F)(F)F)c3)sc2c1=O | / | / | / | 13.6 | /
COc1ccccc1CNC(=O)C1CCCC1 | -7.5 | 2.8 | -3.4% | -27.5 | 1.1%
COc1ccc(NC(=O)N2CCc3c(sc4c3CCCC4)C2c2ccccc2OC)cc1 (centres undefined) | / | / | / | -27.9 | /
Nc1cccc2c1C(=O)N(C(=O)/C=C/c1cccc(Br)c1)C2=O | 40.1* | 42.5* | 30.2% | ? | 16.0%
Cc1c(NC(=S)N/N=C/C=C/c2ccc([N+](=O)[O-])cc2)c(=O)n(-c2ccccc2)n1C | 1.1 | 2.5 | 7.9% | -102.8* | -11.8%
Cc1c(NC(=S)NC(=O)c2ccccc2Cl)c(=O)n(-c2ccccc2)n1C | 1.9 | -4.6 | -13.8% | -17.4 | 3.6%
COc1ccccc1NC(=O)Cn1c(=O)n(CCc2ccccc2)c(=O)c2sc3ccccc3c21 | / | / | / | -19.9 | /
COc1cccc(NC(=O)c2cnn(-c3ccccc3)c2C)c1 | 32.1* | 53.3* | 234.1% | 80.2 | 119.0%
COC(=O)C(Cc1c[nH]c2ccccc12)NC(=O)COc1ccc(Cl)cc1Cl (centres undefined) | 28.7* | 37.3 | / | 140.4 | /
O=C(Nc1ccccc1OC(=O)c1ccccc1)c1ccccc1 | / | / | / | 4.2 | /
COc1ccc(/C=C2\SC(=S)N(CCCC(=O)N3CCN(C)CC3)C2=O)cc1OC | / | / | / | 3.8 | /
CC(C(=O)OCC(=O)c1ccc([N+](=O)[O-])cc1)N1C(=O)C2C3CCC(C3)C2C1=O (centres undefined) | 3.6 | -18.0 | 10.4µM* | -25.0 | 52.7%
Cc1c(CNCCC2=CCCCC2)c(C(=O)O)c(C)n1Cc1ccccc1 | -5.8 | -8.7 | -27.1% | -39.4 | -5.1%
COc1ccc(CCNC(=O)c2ccc(-c3ccc([N+](=O)[O-])cc3)o2)cc1OC | 1.4 | 9.4 | ? | -68.8* | -15.5%
O=C(O)c1ccc(NCc2ccc3c(c2)OCO3)cc1 | 11.9 | 4.0 | ? | 113.9 | /
CC(C)C(C(=O)NCC1CCCO1)N(Cc1ccccc1)C(=O)CNS(=O)(=O)c1ccccc1 (centres undefined) | -7.6 | 5.0 | 15.0% | 13.4 | -10.4%
O=C(NCc1ccccn1)c1ccccc1OCc1ccccc1Cl | / | / | / | -66.2* | /
O=C(Nc1nc2ccc(SC(F)F)cc2s1)c1ccc(NS(=O)(=O)c2ccc(F)c(F)c2)cc1 | 40.7* | 78.8* | ? | -14.6 | 12.6%
O=C(Nc1ccccc1)c1cccc(N2C(=O)C3C4C=CC(C5CC45)C3C2=O)c1 (centres undefined) | 2.5 | 7.6 | ? | -23.6 | -20.4%
Cc1cccc(NC(=O)NC(C)CCc2ccccc2)c1 (centres undefined) | 21.2* | 12.5 | ? | 0.1 | ?
CC(C)CCNC(=O)C1CCC(CNc2c(N3CCCC3)c(=O)c2=O)CC1 (centres undefined) | -1.4 | -10.6 | -4.9% | -19.9 | 11.7µM*
Cc1nnc2sc(SCC(=O)Nc3ccc(Cl)cc3)nn2c1=O | 5.0 | 9.8 | ? | 24.3 | ?
COC(=O)c1c(C)oc2ccc(N(C(=O)Oc3ccccc3)S(=O)(=O)c3ccc(C(C)(C)C)cc3)cc12 | / | / | / | -32.6 | /
O=C(O)c1ccc(/C=N/NC(=O)c2cc3ccccc3cc2O)cc1 | / | / | / | 0.0 | /
CCOC(=O)C1CCN(C(=O)c2c(C)nn(-c3ccc(F)cc3)c2-n2cccc2)CC1 | / | / | / | -0.9 | /
SMILES | CHX counter | Shiga toxin inh | Pf growth 96h | HCMV inh | Pf growth 48h
CCS(=O)(=O)N1Cc2cc(C(=O)NCC3CC3)nc(-c3cccc(-c4cccnc4)c3)c2[C@@H]1CCO | / | / | / | -22.0 | /
c1ccc(COc2ncnc3c2ncn3CCCNCc2cccs2)cc1 | / | / | / | -23.1 | /
Cc1cc(Br)c(NC(=O)c2c(-c3c(Cl)cccc3Cl)noc2C)c(Br)c1 | 1.3 | -2.2 | 5.86µM* | ? | 10.4µM*
COc1ccccc1CNC(=O)CCC1N=C2c3ccccc3N=C(SCC(=O)NCCc3ccc(OC)c(OC)c3)N2C1=O (centres undefined) | / | / | / | -15.7 | /
CCOC(=O)/C(=C\c1ccccc1)NC(=O)c1ccccc1 | 19.5* | 40.6 | 14.6% | -11.4 | -12.4%
Nc1cc(-c2ccccc2)ccc1O | 36.8* | 28.5* | 11.7µM* | -9.1 | ?
O=C(Nc1ccccc1)c1cc(C2CCCCN2S(=O)(=O)Cc2cccc(C(F)(F)F)c2)on1 (centres undefined) | / | / | / | 1.4 | /
CCOC(=O)c1ccc(N2C(=O)CC(C)(CC)CC2=O)cc1 | -3.6 | -6.0 | 39.1% | 18.6 | ?
Cn1cnc2cc(NCc3ccc(Cl)cc3)ccc21 | 45.1* | 60.3* | ? | 25.1 | 77.2%
CCCCN1CC(COCc2ccccc2)Oc2cc(Br)ccc2S1(=O)=O (centres undefined) | / | / | / | -33.7 | /
